About 83,000 compounds went through this panel and 20% of them were active in at least one assay; those are over-represented in the sample as a whole.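 Cells were grown in 96-well plates and exposed to the test compound at a single concentration for 48 hours; results are reported as percent growth, with values below 10 considered active.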 Values without a mark were called inactive. Active and inactive are the calls of the source.

The subject of this test is NCI-H23 lung. Put plainly: NCI-60 one-dose screen, 48 h (100 = growth as untreated, 0 = no growth, -100 = all killed). Particulars: 10 µM.
Take `COC(=O)CC1CC1C1Cc2c(nc(N(C)S(C)(=O)=O)nc2C(C)C)-c2ccc(F)cc21` (configuration not stated): the growth was 69.1%. Regarding `CN1CCN(c2ccc(Nc3nc(N4CCN(S(=O)(=O)c5ccc(Cl)cc5)CC4)c4sccc4n3)cc2)CC1`, the growth is 46.6%.

On to `Cc1ccc(-c2ccc(SCC(=O)Nc3ccc(Cl)c(C(F)(F)F)c3)nn2)cc1`, for which the growth is 30%. On to `Oc1ccc(/C=C2\CCCc3cc4ccc(O)cc4[o+]c32)c(O)c1`, for which the growth is 30%. The value for `O=C(Nc1ccc(F)c(Cl)c1)c1cc(-c2ccc(F)cc2F)ccc1O` was -46.9% (active). Turning to `CCN1CCN(c2ccc(NC(=O)Nc3ccc4c(c3F)CCN4c3ccnc(C(=O)NC)c3)cc2C(F)(F)F)CC1`, the growth was -79.4% (active). Then `O=C(CS(=O)(=O)c1oc(-c2ccc(Cl)cc2)nc1S(=O)(=O)c1ccccc1)N1CCCC1`, with 17.1%.

`C=C(C)[C@@H]1CC[C@]2(C)[C@H](CC=C3[C@@H]4CC(C)(C)CC[C@]4(C(=O)N4CCOCC4)CC[C@]32C)[C@@]1(C)CCCN`: the growth is -82.2% (active).

For `COc1ccccc1C(=O)NNC(=O)CSc1nc2c(c(=O)[nH]1)CCCC2`, the growth was 91.4%.

As for `Cc1ccc(/C(N)=N/c2sc(-c3ccccc3)nc2-c2ccccc2)cc1`, the growth was 83.1%. Turning to `O=C(COc1ccc(NC(=O)Nc2ccc(Cl)cc2)cc1)N=Nc1c(O)[nH]c2ccc([N+](=O)[O-])cc12`, the growth is 21.4%. Take `COc1cc(/C=C/C(=O)c2cc(OC)c(OC)c(OC)c2)ccc1Oc1nc(Nc2ccc(F)cc2)nc(N(C)C)n1`: the growth is -23.7% (active).

Values taken from PubChem BioAssay (NCI).
